Source: ChEMBL document CHEMBL1961873, “Compounds: GSK PKIS; Assays: Nanosyn kinase panel” (2012)

Legend:
[1] = target: Serine/threonine-protein kinase MRCK alpha (Homo sapiens) (UniProt Q5VT25); conditions: at 0.1 µM
[2] = target: Serine/threonine-protein kinase MRCK alpha (Homo sapiens) (UniProt Q5VT25); conditions: at 1 µM
[3] = target: Serine/threonine-protein kinase MRCK beta (Homo sapiens) (UniProt Q9Y5S2); conditions: at 0.1 µM
[4] = target: Serine/threonine-protein kinase MRCK beta (Homo sapiens) (UniProt Q9Y5S2); conditions: at 1 µM
[5] = target: Ribosomal protein S6 kinase alpha-5 (Homo sapiens) (UniProt O75582); conditions: at 0.1 µM
[6] = target: Ribosomal protein S6 kinase alpha-5 (Homo sapiens) (UniProt O75582); conditions: at 1 µM
[7] = target: Ribosomal protein S6 kinase alpha-4 (Homo sapiens) (UniProt O75676); conditions: at 0.1 µM
[8] = target: Ribosomal protein S6 kinase alpha-4 (Homo sapiens) (UniProt O75676); conditions: at 1 µM
[9] = target: Ribosomal protein S6 kinase beta-1 (Homo sapiens) (UniProt P23443); conditions: at 0.1 µM
[10] = target: Ribosomal protein S6 kinase beta-1 (Homo sapiens) (UniProt P23443); conditions: at 1 µM
[11] = target: T1, 3-phosphoinositide-dependent protein kinase 1 (Homo sapiens) (UniProt O15530); conditions: at 0.1 µM;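 also: values are mean inhibition of PDK1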
T1 sequence (whole entry): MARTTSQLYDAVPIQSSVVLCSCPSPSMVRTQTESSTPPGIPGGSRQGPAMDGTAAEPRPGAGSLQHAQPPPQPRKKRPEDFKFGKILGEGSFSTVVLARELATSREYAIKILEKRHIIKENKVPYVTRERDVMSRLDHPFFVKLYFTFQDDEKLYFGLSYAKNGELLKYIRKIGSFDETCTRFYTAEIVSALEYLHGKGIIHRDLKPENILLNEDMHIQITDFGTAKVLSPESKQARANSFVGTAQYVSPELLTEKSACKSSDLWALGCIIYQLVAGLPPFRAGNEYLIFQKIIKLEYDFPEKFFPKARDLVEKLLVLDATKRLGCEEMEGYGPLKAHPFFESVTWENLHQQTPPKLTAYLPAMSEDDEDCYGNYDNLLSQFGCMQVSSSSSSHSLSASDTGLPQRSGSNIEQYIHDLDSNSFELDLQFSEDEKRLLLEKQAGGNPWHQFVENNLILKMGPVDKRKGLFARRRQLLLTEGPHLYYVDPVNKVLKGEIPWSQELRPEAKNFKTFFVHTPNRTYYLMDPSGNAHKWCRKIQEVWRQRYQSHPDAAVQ

[12] = target: cAMP-dependent protein kinase catalytic subunit alpha (Homo sapiens) (UniProt P17612); conditions: at 0.1 µM
[13] = target: cAMP-dependent protein kinase catalytic subunit alpha (Homo sapiens) (UniProt P17612); conditions: at 1 µM
[14] = target: Protein kinase C alpha type (Homo sapiens) (UniProt P17252); conditions: at 0.1 µM
[15] = target: Protein kinase C alpha type (Homo sapiens) (UniProt P17252); conditions: at 1 µM
[16] = target: Protein kinase C beta type (Homo sapiens) (UniProt P05771); conditions: at 0.1 µM
[17] = target: Protein kinase C beta type (Homo sapiens) (UniProt P05771); conditions: at 1 µM
[18] = target: Protein kinase C eta type (Homo sapiens) (UniProt P24723); conditions: at 0.1 µM
[19] = target: Protein kinase C eta type (Homo sapiens) (UniProt P24723); conditions: at 1 µM
[20] = target: Protein kinase C gamma type (Homo sapiens) (UniProt P05129); conditions: at 0.1 µM;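 also: values are mean percent inhibition of PKC gamma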

Chain of Protein kinase C eta type (Homo sapiens) (P24723 whole entry): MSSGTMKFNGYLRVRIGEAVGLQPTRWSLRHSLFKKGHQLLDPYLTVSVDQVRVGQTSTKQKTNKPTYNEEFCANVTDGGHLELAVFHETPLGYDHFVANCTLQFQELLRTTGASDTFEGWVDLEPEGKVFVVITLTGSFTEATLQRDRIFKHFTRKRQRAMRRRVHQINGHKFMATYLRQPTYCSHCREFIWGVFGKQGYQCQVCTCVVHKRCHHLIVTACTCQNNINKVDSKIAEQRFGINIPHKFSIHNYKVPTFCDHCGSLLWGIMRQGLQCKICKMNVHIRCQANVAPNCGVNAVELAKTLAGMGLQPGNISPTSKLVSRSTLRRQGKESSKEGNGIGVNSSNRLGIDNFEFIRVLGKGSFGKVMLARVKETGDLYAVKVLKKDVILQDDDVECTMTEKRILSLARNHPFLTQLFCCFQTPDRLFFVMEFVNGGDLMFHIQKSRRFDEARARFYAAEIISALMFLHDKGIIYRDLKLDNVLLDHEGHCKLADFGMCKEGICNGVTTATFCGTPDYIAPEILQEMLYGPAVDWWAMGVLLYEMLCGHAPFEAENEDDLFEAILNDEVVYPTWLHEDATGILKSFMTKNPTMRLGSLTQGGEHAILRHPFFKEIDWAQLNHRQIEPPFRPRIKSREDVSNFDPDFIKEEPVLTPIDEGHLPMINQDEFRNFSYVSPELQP
Chain of Ribosomal protein S6 kinase alpha-5 (Homo sapiens) (O75582 whole entry, looked up): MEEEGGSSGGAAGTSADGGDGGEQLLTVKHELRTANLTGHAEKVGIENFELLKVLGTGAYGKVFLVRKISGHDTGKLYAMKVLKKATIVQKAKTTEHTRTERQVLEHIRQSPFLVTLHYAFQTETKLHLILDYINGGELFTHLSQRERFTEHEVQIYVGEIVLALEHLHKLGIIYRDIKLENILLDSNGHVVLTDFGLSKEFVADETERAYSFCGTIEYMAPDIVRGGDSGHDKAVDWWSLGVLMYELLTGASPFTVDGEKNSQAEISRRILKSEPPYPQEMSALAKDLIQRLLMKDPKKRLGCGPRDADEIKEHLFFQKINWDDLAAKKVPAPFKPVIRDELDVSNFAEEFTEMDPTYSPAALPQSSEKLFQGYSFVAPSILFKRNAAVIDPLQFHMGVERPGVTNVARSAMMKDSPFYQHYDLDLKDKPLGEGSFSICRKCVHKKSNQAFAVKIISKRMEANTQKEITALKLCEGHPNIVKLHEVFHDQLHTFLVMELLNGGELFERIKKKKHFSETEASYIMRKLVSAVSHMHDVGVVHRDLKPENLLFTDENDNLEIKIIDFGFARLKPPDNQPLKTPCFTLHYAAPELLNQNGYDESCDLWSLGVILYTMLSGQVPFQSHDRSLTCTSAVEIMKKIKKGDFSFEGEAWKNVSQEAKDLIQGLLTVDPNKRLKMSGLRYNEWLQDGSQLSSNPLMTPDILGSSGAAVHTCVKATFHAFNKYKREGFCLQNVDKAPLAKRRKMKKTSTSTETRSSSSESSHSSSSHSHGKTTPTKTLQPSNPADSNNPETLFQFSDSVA
Chain of Serine/threonine-protein kinase MRCK alpha (Homo sapiens) (Q5VT25 whole entry): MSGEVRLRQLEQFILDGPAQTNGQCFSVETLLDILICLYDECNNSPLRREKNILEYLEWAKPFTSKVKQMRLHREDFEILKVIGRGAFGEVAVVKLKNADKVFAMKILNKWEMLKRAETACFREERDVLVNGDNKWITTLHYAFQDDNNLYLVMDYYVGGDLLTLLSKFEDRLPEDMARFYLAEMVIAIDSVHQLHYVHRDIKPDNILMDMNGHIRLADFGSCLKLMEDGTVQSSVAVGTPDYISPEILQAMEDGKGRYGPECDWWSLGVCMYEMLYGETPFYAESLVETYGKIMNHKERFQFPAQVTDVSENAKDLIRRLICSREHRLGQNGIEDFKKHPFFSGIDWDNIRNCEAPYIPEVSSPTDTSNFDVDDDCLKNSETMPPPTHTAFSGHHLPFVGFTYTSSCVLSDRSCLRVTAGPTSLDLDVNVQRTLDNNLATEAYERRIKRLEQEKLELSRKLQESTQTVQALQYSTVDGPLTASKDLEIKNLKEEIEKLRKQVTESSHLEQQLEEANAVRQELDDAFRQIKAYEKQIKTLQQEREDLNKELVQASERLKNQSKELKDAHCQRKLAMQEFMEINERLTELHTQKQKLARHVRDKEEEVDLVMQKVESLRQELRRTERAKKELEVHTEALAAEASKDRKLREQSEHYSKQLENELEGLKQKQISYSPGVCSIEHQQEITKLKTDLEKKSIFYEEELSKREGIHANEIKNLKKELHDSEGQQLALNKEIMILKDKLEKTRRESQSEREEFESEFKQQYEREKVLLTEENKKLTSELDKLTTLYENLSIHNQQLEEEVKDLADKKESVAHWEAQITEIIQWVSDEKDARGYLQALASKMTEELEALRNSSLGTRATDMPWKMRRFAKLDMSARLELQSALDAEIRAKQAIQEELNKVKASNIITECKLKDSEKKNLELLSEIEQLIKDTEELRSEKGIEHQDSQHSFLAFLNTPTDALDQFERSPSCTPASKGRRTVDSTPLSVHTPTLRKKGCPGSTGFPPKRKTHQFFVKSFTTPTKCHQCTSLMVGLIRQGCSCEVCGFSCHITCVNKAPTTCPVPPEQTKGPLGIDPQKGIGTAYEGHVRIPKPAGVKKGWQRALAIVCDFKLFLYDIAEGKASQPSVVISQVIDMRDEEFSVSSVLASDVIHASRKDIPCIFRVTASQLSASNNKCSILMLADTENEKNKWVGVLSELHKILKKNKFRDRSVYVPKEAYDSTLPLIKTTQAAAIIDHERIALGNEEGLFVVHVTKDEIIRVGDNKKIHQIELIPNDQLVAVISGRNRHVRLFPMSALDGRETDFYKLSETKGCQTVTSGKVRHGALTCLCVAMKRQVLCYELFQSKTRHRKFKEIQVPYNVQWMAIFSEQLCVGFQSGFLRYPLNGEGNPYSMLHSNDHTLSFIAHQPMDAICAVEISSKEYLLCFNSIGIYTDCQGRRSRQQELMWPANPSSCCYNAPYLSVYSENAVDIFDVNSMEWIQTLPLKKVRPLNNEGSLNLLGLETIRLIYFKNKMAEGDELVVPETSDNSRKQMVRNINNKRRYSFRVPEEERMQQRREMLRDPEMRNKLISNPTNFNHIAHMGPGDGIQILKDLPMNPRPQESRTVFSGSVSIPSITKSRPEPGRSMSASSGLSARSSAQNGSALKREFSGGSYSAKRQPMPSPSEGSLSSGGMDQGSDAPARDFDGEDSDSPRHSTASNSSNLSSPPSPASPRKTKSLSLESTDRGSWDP
Chain of Ribosomal protein S6 kinase alpha-4 (Homo sapiens) (O75676 whole entry, looked up): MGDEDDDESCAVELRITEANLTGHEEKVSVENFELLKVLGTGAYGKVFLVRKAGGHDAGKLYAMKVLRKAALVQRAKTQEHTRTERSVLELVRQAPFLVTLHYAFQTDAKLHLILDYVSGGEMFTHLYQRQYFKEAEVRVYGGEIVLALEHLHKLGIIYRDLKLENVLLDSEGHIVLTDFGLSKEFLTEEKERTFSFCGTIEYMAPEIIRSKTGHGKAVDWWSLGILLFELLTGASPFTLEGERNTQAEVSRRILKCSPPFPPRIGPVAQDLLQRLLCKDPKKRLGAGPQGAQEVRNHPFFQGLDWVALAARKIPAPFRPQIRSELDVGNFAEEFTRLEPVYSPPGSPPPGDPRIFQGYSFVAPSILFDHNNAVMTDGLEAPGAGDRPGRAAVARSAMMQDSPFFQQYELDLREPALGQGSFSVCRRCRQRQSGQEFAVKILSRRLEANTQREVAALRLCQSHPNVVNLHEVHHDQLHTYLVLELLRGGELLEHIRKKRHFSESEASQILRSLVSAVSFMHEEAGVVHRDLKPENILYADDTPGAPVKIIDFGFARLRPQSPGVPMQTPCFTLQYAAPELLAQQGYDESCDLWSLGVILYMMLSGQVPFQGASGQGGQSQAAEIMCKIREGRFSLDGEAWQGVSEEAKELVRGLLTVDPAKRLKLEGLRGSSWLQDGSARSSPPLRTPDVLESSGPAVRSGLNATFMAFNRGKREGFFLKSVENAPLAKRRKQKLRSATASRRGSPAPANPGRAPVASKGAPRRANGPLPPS
Chain of Protein kinase C beta type (Homo sapiens) (P05771 2-671 limits assumed): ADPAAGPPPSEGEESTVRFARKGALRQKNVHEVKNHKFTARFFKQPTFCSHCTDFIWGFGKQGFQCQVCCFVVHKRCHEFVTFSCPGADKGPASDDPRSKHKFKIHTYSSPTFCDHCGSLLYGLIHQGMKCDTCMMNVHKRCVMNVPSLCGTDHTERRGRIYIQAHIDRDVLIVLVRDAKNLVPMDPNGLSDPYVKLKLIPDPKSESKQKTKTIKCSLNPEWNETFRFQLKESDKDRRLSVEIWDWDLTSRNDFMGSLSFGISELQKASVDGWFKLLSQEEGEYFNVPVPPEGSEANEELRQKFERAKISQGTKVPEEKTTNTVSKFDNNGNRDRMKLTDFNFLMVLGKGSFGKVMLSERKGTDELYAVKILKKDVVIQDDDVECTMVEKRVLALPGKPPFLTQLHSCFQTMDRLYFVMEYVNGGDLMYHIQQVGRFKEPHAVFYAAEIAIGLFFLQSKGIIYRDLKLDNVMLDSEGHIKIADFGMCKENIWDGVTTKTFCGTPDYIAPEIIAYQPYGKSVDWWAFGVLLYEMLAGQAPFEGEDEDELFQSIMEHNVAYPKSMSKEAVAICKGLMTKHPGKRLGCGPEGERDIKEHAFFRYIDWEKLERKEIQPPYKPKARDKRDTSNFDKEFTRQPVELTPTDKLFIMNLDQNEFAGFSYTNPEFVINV

Cc1ccc(Nc2ccnc(Nc3cccc(C(N)=O)c3)n2)cc1O
inhibition [1]: -0.17%
inhibition [2]: 1.81%
inhibition [3]: -0.24%
inhibition [4]: -0.07%
inhibition [5]: 1.2%
inhibition [6]: 1.01%
inhibition [7]: 2.41%
inhibition [8]: 4.49%
inhibition [9]: 1.61%
inhibition [10]: 6.47%
inhibition [11]: 2.89%
inhibition [12]: -1.93%
inhibition [13]: -0.05%
inhibition [14]: -1.9%
inhibition [15]: 8.24%
inhibition [16]: 0.32%
inhibition [17]: 4.35%
inhibition [18]: 6.2%
inhibition [19]: 4.32%
inhibition [20]: 4.85%

NS(=O)(=O)c1ccc(Nc2cc(-c3cccc(O)c3)n[nH]2)cc1
inhibition [1]: 0.59%
inhibition [2]: 0.11%
inhibition [3]: 0.64%
inhibition [4]: 1.33%
inhibition [5]: 5.25%
inhibition [6]: 5.94%
inhibition [7]: 2.94%
inhibition [8]: 9.16%
inhibition [9]: 0.39%
inhibition [10]: 2.83%
inhibition [11]: 1.78%
inhibition [12]: 3%
inhibition [13]: 2.6%
inhibition [14]: 1.01%
inhibition [15]: 1.85%
inhibition [16]: -3.34%
inhibition [17]: 1.78%
inhibition [18]: 3.19%
inhibition [19]: 2.17%
inhibition [20]: 2.3%

ON=C1CCc2cc(-c3nc(C4CCNCC4)[nH]c3-c3ccncc3)ccc21
inhibition [1]: 1.01%
inhibition [2]: 1.89%
inhibition [3]: -0.75%
inhibition [4]: 1.17%
inhibition [5]: -0.09%
inhibition [6]: -0.44%
inhibition [7]: -0.82%
inhibition [8]: 1.3%
inhibition [9]: 0.43%
inhibition [10]: -1.14%
inhibition [11]: -0.07%
inhibition [12]: 1.54%
inhibition [13]: 18.8%
inhibition [14]: 1.13%
inhibition [15]: 2.47%
inhibition [16]: -0.12%
inhibition [17]: 11.1%
inhibition [18]: -0.55%
inhibition [19]: 2.63%
inhibition [20]: -1.91%

CS(=O)(=O)Nc1cccc(-c2ccc3c(NC(=O)C4CC4)n[nH]c3c2)c1
inhibition [1]: 1.58%
inhibition [2]: 2.47%
inhibition [3]: 0.84%
inhibition [4]: 1.32%
inhibition [5]: 1.49%
inhibition [6]: 1.04%
inhibition [7]: 0.62%
inhibition [8]: 2.85%
inhibition [9]: 1.15%
inhibition [10]: 1.9%
inhibition [11]: -0.34%
inhibition [12]: 0.91%
inhibition [13]: 1.02%
inhibition [14]: 0.79%
inhibition [15]: 1.61%
inhibition [16]: -1.18%
inhibition [17]: -0.16%
inhibition [18]: 1.82%
inhibition [19]: 3.34%
inhibition [20]: 1.6%

CCn1c(-c2nonc2N)nc2c(C#CC(C)(C)O)nc(OCCNC)cc21
inhibition [1]: 1.79%
inhibition [2]: 6.63%
inhibition [3]: -0.48%
inhibition [4]: 2.36%
inhibition [5]: 1.77%
inhibition [6]: 2.97%
inhibition [7]: 3.16%
inhibition [8]: 9.93%
inhibition [9]: 3.31%
inhibition [10]: 10.1%
inhibition [11]: 1.35%
inhibition [12]: 11.6%
inhibition [13]: 49.2%
inhibition [14]: 0.49%
inhibition [15]: 3.55%
inhibition [16]: 4.85%
inhibition [17]: 29.9%
inhibition [18]: 78.9%
inhibition [19]: 95.4%
inhibition [20]: -2.02%

Cc1ccc(C(=O)NC2CC2)cc1-c1ccc2[nH]ncc2c1
inhibition [1]: 1.33%
inhibition [2]: 0.57%
inhibition [3]: 0.35%
inhibition [4]: 5.75%
inhibition [5]: -4.06%
inhibition [6]: -3.97%
inhibition [7]: -1.94%
inhibition [8]: -1.58%
inhibition [9]: -1.62%
inhibition [10]: -3.02%
inhibition [11]: -3.15%
inhibition [12]: -2.46%
inhibition [13]: 0.47%
inhibition [14]: -0.47%
inhibition [15]: 0.07%
inhibition [16]: -0.41%
inhibition [17]: -0.31%
inhibition [18]: -4.21%
inhibition [19]: -3.72%
inhibition [20]: -0.11%

COc1cccc(-n2ncc3c(N/N=C/c4ccc(C)cc4)ncnc32)c1
inhibition [1]: 4.17%
inhibition [2]: 5.98%
inhibition [3]: 1.06%
inhibition [4]: 1.73%
inhibition [5]: -3.87%
inhibition [6]: -2.7%
inhibition [7]: 3.45%
inhibition [8]: 5.55%
inhibition [9]: 2.62%
inhibition [10]: 3.95%
inhibition [11]: 0.64%
inhibition [12]: 3.22%
inhibition [13]: 2.93%
inhibition [14]: 0.52%
inhibition [15]: 1.66%
inhibition [16]: 0.67%
inhibition [17]: 1.01%
inhibition [18]: 5.56%
inhibition [19]: 4.73%
inhibition [20]: 2.06%

Nc1nccc(-c2c(-c3ccc(F)cc3)ncn2CCCN2CCOCC2)n1
inhibition [1]: 0.42%
inhibition [2]: 1.54%
inhibition [3]: 0.49%
inhibition [4]: 1.1%
inhibition [5]: 6.47%
inhibition [6]: 6.81%
inhibition [7]: 4.22%
inhibition [8]: 3.46%
inhibition [9]: 1.35%
inhibition [10]: 1.45%
inhibition [11]: 0.38%
inhibition [12]: 3.31%
inhibition [13]: 9.33%
inhibition [14]: 0.84%
inhibition [15]: 4.5%
inhibition [16]: 1.5%
inhibition [17]: 7.05%
inhibition [18]: 4.26%
inhibition [19]: 7.49%
inhibition [20]: 3.25%

N#Cc1cccc(Nc2nccc(-c3cnn4ncccc34)n2)c1
inhibition [1]: 0%
inhibition [2]: 2.93%
inhibition [3]: -1.54%
inhibition [4]: 1.01%
inhibition [5]: 3.66%
inhibition [6]: 8.54%
inhibition [7]: 2.1%
inhibition [8]: 8.46%
inhibition [9]: 0.58%
inhibition [10]: 3.59%
inhibition [11]: 2.83%
inhibition [12]: 2.6%
inhibition [13]: 12.8%
inhibition [14]: 26.2%
inhibition [15]: 72.8%
inhibition [16]: 2.69%
inhibition [17]: 20%
inhibition [18]: 7.07%
inhibition [19]: 31.9%
inhibition [20]: 6.2%

COc1ccc(-c2nn3ncccc3c2-c2ccnc(Nc3cccc(C(F)(F)F)c3)n2)cc1
inhibition [1]: -3.04%
inhibition [2]: 1.22%
inhibition [3]: 0.66%
inhibition [4]: -0.13%
inhibition [5]: 1.92%
inhibition [6]: -0.09%
inhibition [7]: 2.61%
inhibition [8]: 1.73%
inhibition [9]: 1.77%
inhibition [10]: 0.85%
inhibition [11]: -0.15%
inhibition [12]: 2.04%
inhibition [13]: 2.61%
inhibition [14]: 0.27%
inhibition [15]: 1.31%
inhibition [16]: 1.46%
inhibition [17]: 2.39%
inhibition [18]: 0.87%
inhibition [19]: 0.72%
inhibition [20]: 2.97%

Cc1ccc2c(-c3ccnc(Nc4cccc(C(F)(F)F)c4)n3)c(-c3ccccc3)nn2n1
inhibition [1]: 1.06%
inhibition [2]: 5.98%
inhibition [3]: 0.83%
inhibition [4]: 1.46%
inhibition [5]: -3.38%
inhibition [6]: -4.64%
inhibition [7]: 2.52%
inhibition [8]: 3.99%
inhibition [9]: 2.1%
inhibition [10]: 2.71%
inhibition [11]: 0.65%
inhibition [12]: 2.43%
inhibition [13]: 4.26%
inhibition [14]: 1.57%
inhibition [15]: 10.6%
inhibition [16]: 0.54%
inhibition [17]: 3.6%
inhibition [18]: 5.12%
inhibition [19]: 4.11%
inhibition [20]: -1.08%

CN1CCN(C(=O)c2ccc(NC(=O)Nc3ccc(N(C)c4ccnc(Nc5ccc(CS(C)(=O)=O)cc5)n4)cc3)cc2)CC1
inhibition [1]: 5.17%
inhibition [2]: 7.71%
inhibition [3]: -0.06%
inhibition [4]: 3.61%
inhibition [5]: 1.16%
inhibition [6]: 3.3%
inhibition [7]: 2.61%
inhibition [8]: 13.8%
inhibition [9]: 1.43%
inhibition [10]: 5.8%
inhibition [11]: 1.6%
inhibition [12]: 1.2%
inhibition [13]: 4.5%
inhibition [14]: -0.39%
inhibition [15]: 0.75%
inhibition [16]: 0.01%
inhibition [17]: 2.15%
inhibition [18]: 3.18%
inhibition [19]: 2.34%
inhibition [20]: 2.19%

NC(=O)c1cccc(Nc2nccc(Nc3cccc(F)c3)n2)c1
inhibition [1]: 1.84%
inhibition [2]: 0.87%
inhibition [3]: 0.04%
inhibition [4]: 1.43%
inhibition [5]: 1.48%
inhibition [6]: 0.2%
inhibition [7]: 0.68%
inhibition [8]: 1.21%
inhibition [9]: 0.38%
inhibition [10]: 1.99%
inhibition [11]: -1.35%
inhibition [12]: 1.44%
inhibition [13]: 0.76%
inhibition [14]: 0.15%
inhibition [15]: 4.54%
inhibition [16]: -2.22%
inhibition [17]: -5.72%
inhibition [18]: 1.84%
inhibition [19]: 2.62%
inhibition [20]: 2.94%

[O-][S+]1CCN(Cc2ccc(-c3ccc4ncnc(Nc5ccc(OCc6ccccc6)c(Cl)c5)c4c3)o2)CC1
inhibition [1]: -2.24%
inhibition [2]: -0.57%
inhibition [3]: 0.47%
inhibition [4]: -0.33%
inhibition [5]: 1.47%
inhibition [6]: 1.03%
inhibition [7]: -0.52%
inhibition [8]: 0.11%
inhibition [9]: -1.26%
inhibition [10]: -0.16%
inhibition [11]: 0.06%
inhibition [12]: 2.94%
inhibition [13]: 7.99%
inhibition [14]: 0.05%
inhibition [15]: 0.88%
inhibition [16]: 0.56%
inhibition [17]: 0.65%
inhibition [18]: 1.86%
inhibition [19]: 2.18%
inhibition [20]: -0.93%
